Holding throughout (test): NCI-60 one-dose screen, 48 h (100 = growth as untreated, 0 = no growth, -100 = all killed)
One experiment deals with EKVX NSCLC. Conditions: 10 µM unless noted.
Another experiment has as its system SN12C renal. Conditions: 10 µM unless noted.
For a further experiment, the system named is UO-31 renal. Conditions: 10 µM unless noted.
The test system of a further experiment is TK-10 renal. The settings on record: 10 µM unless noted.
In a further experiment the test system is ACHN renal. The settings on record: 10 µM unless noted.
The test system of the next experiment is A498 renal. The settings on record: 10 µM unless noted.
In a further experiment the test system is CCRF-CEM leukemia. Conditions: 10 µM unless noted.
Another experiment concerns MOLT-4 leukemia. The settings on record: 10 µM unless noted.
For the next experiment, the system named is SR leukemia. The settings on record: 10 µM unless noted.
The test system of another experiment is RPMI-8226 leukemia. The settings on record: 10 µM unless noted.
For a further experiment, the system named is OVCAR-8 ovarian. The settings on record: 10 µM unless noted.
Another experiment concerns OVCAR-5 ovarian. Conditions: 10 µM unless noted.
The test system of the next experiment is OVCAR-4 ovarian. The settings on record: 10 µM unless noted.
For a further experiment, the system named is SK-OV-3 ovarian. The settings on record: 10 µM unless noted.
In a further experiment the test system is OVCAR-3 ovarian. Conditions: 10 µM unless noted.
In a further experiment the test system is HS 578T breast. The settings on record: 10 µM unless noted.
The next experiment relates to NCI/ADR-RES ovarian. Conditions: 10 µM unless noted.
The subject of a further experiment is CAKI-1 renal. Conditions: 10 µM.
The subject of the next experiment is IGROV1 ovarian. The settings on record: 10 µM unless noted.

Results on seven molecules are retold here after PubChem BioAssay (NCI).

About 83,000 compounds went through this panel and 20% of them were active in at least one assay; those are over-represented in the sample as a whole.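 Growth was measured after 48 h exposure to one concentration of compound in 96-well plates. Values under 10 count as active.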 Values without a mark were called inactive. Calls of active or inactive are those of the source.

Turning to `O=C(NC(=S)Nc1ccc(Cl)cc1)c1ccccc1`, the growth with EKVX NSCLC is 78.7%; with SN12C renal it was 98.4%; in the experiment on UO-31 renal it was 83.1%; with TK-10 renal it was 117%; in the experiment with ACHN renal, 101%; with A498 renal it was 103%. In addition, the growth with CCRF-CEM leukemia was 102%; with MOLT-4 leukemia, 72.8%; in the experiment on SR leukemia, 67.9%; with RPMI-8226 leukemia, 95.3%; with OVCAR-8 ovarian, 102%; in the experiment on OVCAR-5 ovarian it was 84.8%. Besides, the growth in the experiment with OVCAR-4 ovarian is 85.6%; in the experiment with SK-OV-3 ovarian, 115%; in the experiment on OVCAR-3 ovarian, 125%; in the experiment with HS 578T breast it was 127%; in the experiment with NCI/ADR-RES ovarian, 104%.

Take `COc1ccc(-c2nn(-c3ccc(NC(=O)c4ccc(Cl)c(C(F)(F)F)c4)cc3)cc2-c2ccncc2)cc1Cl`: the growth was 34.8% in the experiment on EKVX NSCLC; 44.3% in the experiment with SN12C renal; -26.8% (active) with UO-31 renal; 27.3% in the experiment with ACHN renal; -33.6% (active) with CAKI-1 renal; -5.21% (active) in the experiment on A498 renal. Besides, the growth in the experiment on CCRF-CEM leukemia was 23.4%; with MOLT-4 leukemia, 1.35% (active); with SR leukemia, 7.78% (active); in the experiment with OVCAR-8 ovarian, 46.5%; with OVCAR-5 ovarian, 46.5%; with OVCAR-4 ovarian, 93.9%. Besides, the growth was 58.1% in the experiment on SK-OV-3 ovarian, 44.8% in the experiment on IGROV1 ovarian, 24% in the experiment on OVCAR-3 ovarian and 35.7% in the experiment on NCI/ADR-RES ovarian.

Turning to `C=CC(=O)Nc1cccc(Nc2nc(Nc3ccc(OCCOC(F)F)cc3)ncc2F)c1`, the growth was 67.6% in the experiment with EKVX NSCLC; 22% in the experiment on SN12C renal; 6.93% (active) in the experiment with UO-31 renal; 4.89% (active) in the experiment on ACHN renal; 11.3% in the experiment with CAKI-1 renal; -35.4% (active) in the experiment on A498 renal. The growth is 24.8% with CCRF-CEM leukemia; 33.5% in the experiment on MOLT-4 leukemia; 10.5% in the experiment with SR leukemia; 42.1% in the experiment on RPMI-8226 leukemia; 46% with OVCAR-8 ovarian; 45.6% in the experiment with OVCAR-5 ovarian. The growth in the experiment with OVCAR-4 ovarian was 40.6%; with SK-OV-3 ovarian, -25% (active); in the experiment on IGROV1 ovarian, 14%; in the experiment on OVCAR-3 ovarian it was 48.4%; in the experiment on HS 578T breast, 23.4%; with NCI/ADR-RES ovarian, 44.6%.

Turning to `COc1ccc(/C=C2/C(=O)Nc3cc(Cl)c(-c4csc(N)n4)cc32)cc1`, the growth in the experiment on EKVX NSCLC is 46.5%; in the experiment on SN12C renal it was 59.6%; in the experiment with UO-31 renal it was 55.6%; in the experiment on TK-10 renal it was 84.4%; in the experiment with A498 renal it was 25.1%; in the experiment on CCRF-CEM leukemia it was 31.7%. Also, the growth with MOLT-4 leukemia was 28.2%; with SR leukemia it was 18.4%; in the experiment with RPMI-8226 leukemia, 39.3%; in the experiment with OVCAR-8 ovarian, 61.8%; with OVCAR-5 ovarian it was 85%; in the experiment on OVCAR-4 ovarian, 70.1%. The growth in the experiment on SK-OV-3 ovarian is 48.5%; with IGROV1 ovarian, 56.1%; with OVCAR-3 ovarian, 17%; in the experiment with HS 578T breast, 45.7%; in the experiment on NCI/ADR-RES ovarian, 32.2%.

Regarding `COc1ccc(Cl)cc1NC(=O)c1cc2c(n1C)-c1nc(NC(=O)C(C)(C)C)sc1CC2`, the growth in the experiment on EKVX NSCLC was 76.2%; in the experiment on SN12C renal, 107%; in the experiment with UO-31 renal, 53.5%; with TK-10 renal, 98%; in the experiment with A498 renal it was 94%; in the experiment with CCRF-CEM leukemia it was 98.5%. For the same molecule, the growth in the experiment with MOLT-4 leukemia is 72.5%; in the experiment on SR leukemia, 85.2%; in the experiment on RPMI-8226 leukemia it was 83.4%; in the experiment with OVCAR-8 ovarian, 109%; in the experiment with OVCAR-5 ovarian, 104%; in the experiment on OVCAR-4 ovarian, 94.8%. Further, the growth in the experiment with SK-OV-3 ovarian is 67.7%; with IGROV1 ovarian it was 98.1%; in the experiment with OVCAR-3 ovarian, 105%; in the experiment on HS 578T breast it was 98.5%; in the experiment on NCI/ADR-RES ovarian, 93.8%.

Consider `CCOC(=O)C(C)(CSSCC(C)(NC(=O)c1ccc2ccccc2c1)C(=O)OCC)NC(=O)c1ccc2ccccc2c1` (stereo not given), for which the growth is 90.3% in the experiment on EKVX NSCLC; 104% with SN12C renal; 80.6% with UO-31 renal; 103% in the experiment with TK-10 renal; 102% with ACHN renal; 136% in the experiment with A498 renal. Besides, the growth with CCRF-CEM leukemia was -42.5% (active); with MOLT-4 leukemia it was 53.1%; in the experiment with SR leukemia, 61.2%; in the experiment with RPMI-8226 leukemia, 93.4%; in the experiment with OVCAR-8 ovarian, 90.6%; in the experiment on OVCAR-5 ovarian it was 127%. In addition, the growth in the experiment with OVCAR-4 ovarian is 104%; in the experiment with SK-OV-3 ovarian, 107%; in the experiment with IGROV1 ovarian it was 93.3%; in the experiment with OVCAR-3 ovarian, 110%; in the experiment on HS 578T breast it was 118%; with NCI/ADR-RES ovarian, 105%.

As to `O=C(NCCNc1nccc(-c2c(-c3cccc(O)c3)nc3sccn23)n1)Nc1cc(C(F)(F)F)cc(C(F)(F)F)c1`, the growth in the experiment on EKVX NSCLC is 52.2%; in the experiment on SN12C renal it was 82.8%; in the experiment with UO-31 renal, 73.1%; in the experiment with ACHN renal it was 65.9%; in the experiment with CAKI-1 renal, 72.3%; in the experiment on A498 renal, 86%. Also, the growth was 39.1% in the experiment with CCRF-CEM leukemia; 60.2% in the experiment on MOLT-4 leukemia; 65.3% with SR leukemia; 45.7% with RPMI-8226 leukemia; 52.8% in the experiment with OVCAR-8 ovarian; 96.5% in the experiment with OVCAR-5 ovarian. In addition, the growth was 121% in the experiment with OVCAR-4 ovarian; 89.3% in the experiment on SK-OV-3 ovarian; 65.2% with IGROV1 ovarian; 82.2% in the experiment with OVCAR-3 ovarian; 87.8% in the experiment with NCI/ADR-RES ovarian.
